# Test results taken from the supplement of paper PMC10849652.
# Of roughly 7,900 targets only a part is listed; those with a hit were picked by preference. About 0.6% of all pairs of compound and target were hits.
# Compound: NC(=O)Nc1cc(-c2cccc(F)c2)sc1C(=O)N[C@H]1CCCNC1
# Assay: log2 fold change, soluble protein after heating vs DMSO (PISA); higher = thermal stabilisation; K562 cells, 10 uM, 30 min; active = over 0.2 and 3.5 SD of the protein, either way, in both replicates (recomputed)
# How it was run: (§1)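 Thermal stability values are relative to control samples and come from duplicates. They are expressed as log2 fold changes. For measurement, K562 cells (2×10^6 cells/mL) received 10 μM compound for 30 min, and aliquots were heated for 3 min over 48°C-58°C, pooled, and extracted at 4°C in PBS with 0.5% NP-40. Soluble protein, the supernatant after 21,000xg for 90 min, was quantified by TMTpro 16plex LC-MS/MS with equalised channel sums.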
# Chain of UniProt Q9NX61 (Q9NX61 whole entry, looked up): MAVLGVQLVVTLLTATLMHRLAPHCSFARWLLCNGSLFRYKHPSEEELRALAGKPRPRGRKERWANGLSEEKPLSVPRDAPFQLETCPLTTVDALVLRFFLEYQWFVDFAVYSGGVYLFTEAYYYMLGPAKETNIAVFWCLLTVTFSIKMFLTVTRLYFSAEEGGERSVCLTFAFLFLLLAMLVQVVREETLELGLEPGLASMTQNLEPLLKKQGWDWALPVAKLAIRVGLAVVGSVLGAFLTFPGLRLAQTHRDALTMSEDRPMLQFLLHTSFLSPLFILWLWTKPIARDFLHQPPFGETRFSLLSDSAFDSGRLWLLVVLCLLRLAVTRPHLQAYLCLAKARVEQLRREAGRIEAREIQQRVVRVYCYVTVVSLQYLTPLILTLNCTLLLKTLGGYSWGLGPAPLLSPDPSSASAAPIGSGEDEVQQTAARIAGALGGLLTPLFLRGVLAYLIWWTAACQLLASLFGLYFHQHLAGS
# Chain of UniProt Q9Y5Z9 (Q9Y5Z9 whole entry, looked up): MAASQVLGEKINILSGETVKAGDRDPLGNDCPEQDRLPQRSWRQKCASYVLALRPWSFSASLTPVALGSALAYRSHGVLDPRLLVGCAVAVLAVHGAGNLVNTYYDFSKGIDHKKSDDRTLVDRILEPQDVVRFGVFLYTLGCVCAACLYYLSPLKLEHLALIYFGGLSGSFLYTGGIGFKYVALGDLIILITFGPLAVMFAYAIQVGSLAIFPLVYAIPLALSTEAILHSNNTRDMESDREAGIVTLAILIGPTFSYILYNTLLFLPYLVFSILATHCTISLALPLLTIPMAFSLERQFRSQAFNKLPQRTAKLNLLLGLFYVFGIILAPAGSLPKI
# Chain of UniProt Q8NEZ2 (Q8NEZ2 whole entry, looked up): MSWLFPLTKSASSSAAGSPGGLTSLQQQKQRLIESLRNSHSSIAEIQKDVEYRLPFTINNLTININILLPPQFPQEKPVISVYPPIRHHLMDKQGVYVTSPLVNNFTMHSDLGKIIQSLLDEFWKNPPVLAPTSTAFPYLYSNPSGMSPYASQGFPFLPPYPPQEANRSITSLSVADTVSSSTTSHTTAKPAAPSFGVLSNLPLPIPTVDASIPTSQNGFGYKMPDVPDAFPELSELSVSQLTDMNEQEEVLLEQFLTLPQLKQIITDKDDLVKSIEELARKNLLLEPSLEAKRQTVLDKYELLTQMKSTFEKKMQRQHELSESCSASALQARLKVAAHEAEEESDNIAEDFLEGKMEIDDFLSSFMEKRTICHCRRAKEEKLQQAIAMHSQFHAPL
# Chain of UniProt Q9UK41 (Q9UK41 whole entry, looked up): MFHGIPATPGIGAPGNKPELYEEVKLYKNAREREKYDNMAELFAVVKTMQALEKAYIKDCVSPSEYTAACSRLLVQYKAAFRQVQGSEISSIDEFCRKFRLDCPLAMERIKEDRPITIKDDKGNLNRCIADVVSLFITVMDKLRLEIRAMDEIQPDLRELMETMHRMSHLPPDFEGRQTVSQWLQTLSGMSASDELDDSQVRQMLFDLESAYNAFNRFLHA
# Chain of UniProt O95155 (O95155 whole entry, looked up): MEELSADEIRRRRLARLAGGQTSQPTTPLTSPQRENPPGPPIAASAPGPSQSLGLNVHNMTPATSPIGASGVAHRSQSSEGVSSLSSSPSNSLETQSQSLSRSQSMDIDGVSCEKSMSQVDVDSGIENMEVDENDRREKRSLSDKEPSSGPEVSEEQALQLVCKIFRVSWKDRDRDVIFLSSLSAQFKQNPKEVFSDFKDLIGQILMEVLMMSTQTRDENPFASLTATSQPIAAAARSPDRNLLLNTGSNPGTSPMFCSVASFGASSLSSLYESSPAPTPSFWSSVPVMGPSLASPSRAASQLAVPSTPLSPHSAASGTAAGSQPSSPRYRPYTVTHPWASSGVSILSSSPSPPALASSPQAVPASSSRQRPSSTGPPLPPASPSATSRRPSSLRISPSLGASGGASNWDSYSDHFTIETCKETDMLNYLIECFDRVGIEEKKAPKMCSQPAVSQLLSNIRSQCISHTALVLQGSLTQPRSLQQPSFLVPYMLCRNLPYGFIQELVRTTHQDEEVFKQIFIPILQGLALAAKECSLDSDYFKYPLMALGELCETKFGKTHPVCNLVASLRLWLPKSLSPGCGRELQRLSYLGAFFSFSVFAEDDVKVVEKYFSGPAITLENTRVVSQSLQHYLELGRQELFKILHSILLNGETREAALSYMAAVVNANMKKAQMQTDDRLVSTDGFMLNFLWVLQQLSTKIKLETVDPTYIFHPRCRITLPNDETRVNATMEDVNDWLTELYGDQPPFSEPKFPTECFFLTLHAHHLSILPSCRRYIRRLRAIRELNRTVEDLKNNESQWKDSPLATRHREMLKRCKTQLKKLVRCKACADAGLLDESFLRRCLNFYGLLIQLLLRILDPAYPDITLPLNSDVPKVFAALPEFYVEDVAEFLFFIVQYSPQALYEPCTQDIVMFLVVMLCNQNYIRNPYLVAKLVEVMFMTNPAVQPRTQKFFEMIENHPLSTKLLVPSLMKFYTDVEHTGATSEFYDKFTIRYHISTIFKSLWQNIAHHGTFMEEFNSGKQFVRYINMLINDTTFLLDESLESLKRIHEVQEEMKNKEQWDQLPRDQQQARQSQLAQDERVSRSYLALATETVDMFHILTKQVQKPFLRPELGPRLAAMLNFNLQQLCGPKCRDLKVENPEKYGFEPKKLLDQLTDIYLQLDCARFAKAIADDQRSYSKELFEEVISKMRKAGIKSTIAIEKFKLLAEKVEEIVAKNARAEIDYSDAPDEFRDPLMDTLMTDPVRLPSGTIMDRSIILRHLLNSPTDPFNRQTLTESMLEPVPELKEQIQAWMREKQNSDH
# Chain of UniProt P98170 (P98170 whole entry, looked up): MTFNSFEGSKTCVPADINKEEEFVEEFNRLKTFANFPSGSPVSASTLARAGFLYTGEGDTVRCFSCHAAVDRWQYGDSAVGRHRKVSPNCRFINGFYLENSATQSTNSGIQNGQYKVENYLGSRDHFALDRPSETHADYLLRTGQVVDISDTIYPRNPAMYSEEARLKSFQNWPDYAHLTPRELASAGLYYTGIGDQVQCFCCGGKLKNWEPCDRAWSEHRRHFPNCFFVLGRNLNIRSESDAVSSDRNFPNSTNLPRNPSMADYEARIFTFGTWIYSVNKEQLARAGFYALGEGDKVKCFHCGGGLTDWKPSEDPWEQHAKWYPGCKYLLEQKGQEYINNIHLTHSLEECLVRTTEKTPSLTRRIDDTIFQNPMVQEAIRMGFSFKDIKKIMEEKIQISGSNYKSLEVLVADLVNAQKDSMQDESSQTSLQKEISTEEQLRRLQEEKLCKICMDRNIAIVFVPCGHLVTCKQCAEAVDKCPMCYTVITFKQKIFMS
# Chain of UniProt Q7Z7E8 (Q7Z7E8 whole entry, looked up): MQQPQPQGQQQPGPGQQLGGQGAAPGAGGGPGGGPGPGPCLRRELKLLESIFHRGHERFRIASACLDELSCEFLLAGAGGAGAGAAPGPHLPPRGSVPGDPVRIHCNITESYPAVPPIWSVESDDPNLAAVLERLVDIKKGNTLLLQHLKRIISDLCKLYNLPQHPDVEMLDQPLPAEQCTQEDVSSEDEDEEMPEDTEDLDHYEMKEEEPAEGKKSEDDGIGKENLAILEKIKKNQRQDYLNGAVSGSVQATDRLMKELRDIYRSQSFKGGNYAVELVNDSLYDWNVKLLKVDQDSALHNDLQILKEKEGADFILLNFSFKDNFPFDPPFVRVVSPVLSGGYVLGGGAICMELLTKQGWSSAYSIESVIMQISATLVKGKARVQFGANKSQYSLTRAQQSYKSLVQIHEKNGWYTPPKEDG
# Chain of UniProt P51668 (P51668 whole entry, looked up): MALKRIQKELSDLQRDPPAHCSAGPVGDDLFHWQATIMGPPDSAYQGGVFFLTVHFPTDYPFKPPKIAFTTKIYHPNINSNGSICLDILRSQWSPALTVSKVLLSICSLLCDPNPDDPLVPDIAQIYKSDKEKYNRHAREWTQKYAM
# Chain of UniProt A6NIH7 (A6NIH7 whole entry, looked up): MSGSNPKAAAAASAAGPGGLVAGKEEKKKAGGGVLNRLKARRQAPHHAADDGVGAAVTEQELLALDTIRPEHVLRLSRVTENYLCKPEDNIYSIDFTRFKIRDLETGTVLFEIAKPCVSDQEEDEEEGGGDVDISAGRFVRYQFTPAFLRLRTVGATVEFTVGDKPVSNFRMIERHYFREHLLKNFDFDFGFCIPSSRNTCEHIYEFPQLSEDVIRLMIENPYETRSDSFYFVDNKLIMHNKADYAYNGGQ
# Chain of UniProt Q16763 (Q16763 whole entry, looked up): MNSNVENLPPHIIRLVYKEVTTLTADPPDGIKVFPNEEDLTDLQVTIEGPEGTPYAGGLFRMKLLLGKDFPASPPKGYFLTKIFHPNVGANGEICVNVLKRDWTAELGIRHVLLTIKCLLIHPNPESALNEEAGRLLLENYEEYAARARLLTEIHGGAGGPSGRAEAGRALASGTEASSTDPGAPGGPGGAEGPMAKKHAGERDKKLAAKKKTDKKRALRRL
# Chain of UniProt Q5U3C3 (Q5U3C3 whole entry, looked up): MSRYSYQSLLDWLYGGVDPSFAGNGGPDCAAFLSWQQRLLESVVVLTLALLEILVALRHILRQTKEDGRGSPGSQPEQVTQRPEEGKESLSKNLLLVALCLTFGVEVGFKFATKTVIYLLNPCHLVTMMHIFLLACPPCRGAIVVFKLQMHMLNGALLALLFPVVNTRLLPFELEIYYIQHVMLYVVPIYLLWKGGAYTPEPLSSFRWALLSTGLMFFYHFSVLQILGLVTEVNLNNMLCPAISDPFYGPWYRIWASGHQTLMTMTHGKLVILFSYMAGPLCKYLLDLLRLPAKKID
# Chain of UniProt Q96DX7 (Q96DX7 whole entry, looked up): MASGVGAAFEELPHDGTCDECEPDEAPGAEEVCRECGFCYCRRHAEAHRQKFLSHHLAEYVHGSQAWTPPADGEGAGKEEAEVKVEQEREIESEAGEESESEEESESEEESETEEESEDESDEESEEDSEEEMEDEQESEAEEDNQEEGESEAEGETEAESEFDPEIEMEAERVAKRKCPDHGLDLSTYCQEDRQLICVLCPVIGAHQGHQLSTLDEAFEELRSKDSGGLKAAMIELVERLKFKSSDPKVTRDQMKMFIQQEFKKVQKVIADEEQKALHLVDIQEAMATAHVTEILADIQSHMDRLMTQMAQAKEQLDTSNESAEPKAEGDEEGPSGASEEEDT
row,Target,log2 fold change
1,TRIM44 (UniProt Q96DX7),0 (inactive)
2,TRIM23 (UniProt P36406),-0.025 (inactive)
3,VPS28 (UniProt Q9UK41),-0.059 (inactive)
4,UBE2D1 (UniProt P51668),0.119 (inactive)
5,TMEM268 isoform 3 (UniProt Q5VZI3),0.12 (inactive)
6,WASHC2A (UniProt Q641Q2),-0.013 (inactive)
7,TMEM179B (UniProt Q7Z7N9),-0.235 (inactive)
8,UBE4B isoform 4 (UniProt O95155),0.005 (inactive)
9,TRAPPC6B (UniProt Q86SZ2),0.025 (inactive)
10,TMEM9B (UniProt Q9NQ34),-0.025 (inactive)
11,TSPAN13 (UniProt O95857),-0.091 (inactive)
12,TMEM8A (UniProt Q9HCN3),-0.059 (inactive)
13,WEE1 (UniProt P30291),-0.455 (inactive)
14,UNC119B (UniProt A6NIH7),-0.094 (inactive)
15,TRIM4 (UniProt Q9C037),-0.04 (inactive)
16,UBIAD1 (UniProt Q9Y5Z9),-0.089 (inactive)
17,USP48 isoform 8 (UniProt Q86UV5),-0.077 (inactive)

row,Target,log2 fold change
1,TMEM164 (UniProt Q5U3C3),0.129 (inactive)
2,UFM1 isoform 2 (UniProt P61960),-0.031 (inactive)
3,TUT4 (UniProt Q5TAX3),0.028 (inactive)
4,TMEM41A (UniProt Q96HV5),-0.005 (inactive)
5,TMEM184C (UniProt Q9NVA4),-0.185 (inactive)
6,XIAP (UniProt P98170),-0.004 (inactive)
7,TMEM106B (UniProt Q9NUM4),-0.042 (inactive)
8,TXNL4B (UniProt Q9NX01),0.098 (inactive)
9,UBE2S (UniProt Q16763),-0.04 (inactive)
10,VKORC1 (UniProt Q9BQB6),-0.006 (inactive)
11,TMEM161A (UniProt Q9NX61),0.043 (inactive)
12,VPS37A (UniProt Q8NEZ2),-0.066 (inactive)
13,TTI1 (UniProt O43156),-0.079 (inactive)
14,UBE2Q1 (UniProt Q7Z7E8),-0.01 (inactive)
15,TRABD (UniProt Q9H4I3),0.008 (inactive)
16,UBXN10 (UniProt Q96LJ8),0.062 (inactive)
17,TMEM219 (UniProt Q86XT9),0.079 (inactive)

# Compound: NC(=O)c1cnc(N[C@@H]2CCCC[C@@H]2N)nc1Nc1cccc(-n2nccn2)c1
# Assay: as above
# How it was run: as §1
row,Target,log2 fold change
1,TRIM44 (UniProt Q96DX7),-0.037 (inactive)
2,VPS28 (UniProt Q9UK41),-0.079 (inactive)
3,UBE2D1 (UniProt P51668),0.042 (inactive)
4,TMEM268 isoform 3 (UniProt Q5VZI3),0.057 (inactive)
5,WASHC2A (UniProt Q641Q2),-0.012 (inactive)
6,TMEM179B (UniProt Q7Z7N9),0.079 (inactive)
7,UBE4B isoform 4 (UniProt O95155),-0.055 (inactive)
8,TRAPPC6B (UniProt Q86SZ2),0.016 (inactive)
9,TMEM9B (UniProt Q9NQ34),0.004 (inactive)
10,WEE1 (UniProt P30291),0.205 (inactive)
11,UNC119B (UniProt A6NIH7),0.039 (inactive)
12,TRIM4 (UniProt Q9C037),0.007 (inactive)
13,UBIAD1 (UniProt Q9Y5Z9),0 (inactive)
14,USP48 isoform 8 (UniProt Q86UV5),0.002 (inactive)
15,TMEM164 (UniProt Q5U3C3),-0.138 (inactive)
16,UFM1 isoform 2 (UniProt P61960),-0.114 (inactive)
17,TMEM41A (UniProt Q96HV5),-0.053 (inactive)
18,TMEM184C (UniProt Q9NVA4),0.069 (inactive)
19,XIAP (UniProt P98170),-0.12 (inactive)
20,TMEM106B (UniProt Q9NUM4),-0.038 (inactive)
21,TXNL4B (UniProt Q9NX01),-0.112 (inactive)
22,UBE2S (UniProt Q16763),-0.043 (inactive)
23,VKORC1 (UniProt Q9BQB6),0 (inactive)
24,TMEM161A (UniProt Q9NX61),0.012 (inactive)
25,VWA3B isoform 6 (UniProt Q502W6),-0.271 (inactive)
26,VPS37A (UniProt Q8NEZ2),-0.021 (inactive)
27,TTI1 (UniProt O43156),-0.093 (inactive)
28,UBE2Q1 (UniProt Q7Z7E8),-0.059 (inactive)
29,TRABD (UniProt Q9H4I3),-0.006 (inactive)
30,TMEM219 (UniProt Q86XT9),0.033 (inactive)

# Compound: NC1(c2ccc(-c3nc4ccn5c(=O)[nH]nc5c4cc3-c3ccccc3)cc2)CCC1
# Assay: as above
# How it was run: as §1
row,Target,log2 fold change
1,TRIM44 (UniProt Q96DX7),-0.048 (inactive)
2,TRIM23 (UniProt P36406),-0.02 (inactive)
3,VPS28 (UniProt Q9UK41),-0.177 (inactive)
4,UBE2D1 (UniProt P51668),-0.143 (inactive)
5,TMEM268 isoform 3 (UniProt Q5VZI3),-0.141 (inactive)
6,WASHC2A (UniProt Q641Q2),-0.159 (inactive)
7,TMEM179B (UniProt Q7Z7N9),-0.255 (inactive)
8,UBE4B isoform 4 (UniProt O95155),-0.113 (inactive)
9,TRAPPC6B (UniProt Q86SZ2),-0.025 (inactive)
10,TMEM9B (UniProt Q9NQ34),-0.093 (inactive)
11,TSPAN13 (UniProt O95857),-0.125 (inactive)
12,TMEM8A (UniProt Q9HCN3),-0.393 (inactive)
13,WEE1 (UniProt P30291),0.04 (inactive)
14,UNC119B (UniProt A6NIH7),0.146 (inactive)
15,TRIM4 (UniProt Q9C037),0.082 (inactive)
16,UBIAD1 (UniProt Q9Y5Z9),0.055 (inactive)
17,USP48 isoform 8 (UniProt Q86UV5),-0.235 (inactive)
18,TMEM164 (UniProt Q5U3C3),-0.006 (inactive)

row,Target,log2 fold change
1,UFM1 isoform 2 (UniProt P61960),-0.087 (inactive)
2,TUT4 (UniProt Q5TAX3),0.07 (inactive)
3,UBAP2L (UniProt F8W726),0.083 (inactive)
4,TMEM41A (UniProt Q96HV5),0.002 (inactive)
5,TMEM184C (UniProt Q9NVA4),-0.401 (active)
6,XIAP (UniProt P98170),-0.113 (inactive)
7,TMEM106B (UniProt Q9NUM4),-0.056 (inactive)
8,TXNL4B (UniProt Q9NX01),-0.035 (inactive)
9,UBE2S (UniProt Q16763),-0.033 (inactive)
10,VKORC1 (UniProt Q9BQB6),-0.054 (inactive)
11,TMEM161A (UniProt Q9NX61),-0.132 (inactive)
12,VWA3B isoform 6 (UniProt Q502W6),-0.023 (inactive)
13,VPS37A (UniProt Q8NEZ2),-0.317 (inactive)
14,TTI1 (UniProt O43156),-0.181 (inactive)
15,UBE2Q1 (UniProt Q7Z7E8),-0.084 (inactive)
16,TRABD (UniProt Q9H4I3),0.1 (inactive)
17,UBXN10 (UniProt Q96LJ8),0.102 (inactive)
